Experiment [1] can be described thus: qHTS to identify inhibitors of the type 1 interferon - major histocompatibility complex class I in skeletal muscle: primary screen against the NCATS LOPAC collection (AID 1347405).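 Note: lytic HiBiT luminescence reporting HLA-B protein level.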 The method, boiled down:
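CRISPR-engineered immortalized human myoblasts (C25cl48) with HiBiT fused to endogenous HLA-B*08:01, stimulated with 4 ng/ml IFN-beta. LOPAC compounds tested as a 7-point 1:4.3 titration (top 46 uM final), 24 h at 37 C; lytic HiBiT luminescence read.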
On the technique in general: qHTS replaces the single test concentration by a dilution series.

Experiment [2] in a line: qHTS for inhibitors of adenylyl cyclases using a fission yeast platform: a pilot screen against the NCATS LOPAC library (AID 1347410). The method, boiled down: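 Read-out: fbp1-GFP fluorescence by laser scanning cytometry (488 nm laser), a gain of signal when AC/cAMP-PKA signalling is inhibited. Strain CHP2027 expressing AC9, GNAS and PDE4D2; compounds at up to 57 µM; 18 h, 30C.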

Experiment [3] concerns the target Calcium and integrin-binding protein 1 (Homo sapiens) (UniProt Q99828). Description: Validation qHTS for Identification of Calcium Integrin Binding protein 1 (CIB1) Competitor (AID 1508618). The method, boiled down: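 Displacement of FITC-alphaIIb peptide (100 nM) from CIB1-GST (1 uM) is monitored by polarization in quantitative HTS format; buffer carries 5 mM CaCl2 and 125 mM NaCl at pH 7.4, incubations are at room temperature.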

Experiment [4] shares this target. Description: Primary qHTS for Identification of Calcium Integrin Binding Protein 1 (CIB1) Competitor (AID 1508620).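 Note: GST tagged CIB1 binding a fluorescein labelled alphaIIb integrin peptide tracer; top concentration of the series differs between compounds.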 Put shortly:
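Fluorescence polarization competition: GST-tagged CIB1 (1 uM final) preincubated with compound 15 min at room temperature, then FITC-labelled alphaIIb peptide (100 nM final) added. After 15 min at room temperature, polarization read at Ex 480/Em 540.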

The nature of experiment [5]: qHTS to identify inhibitors of the type 1 interferon - major histocompatibility complex class I in skeletal muscle: primary screen against the NCATS Pharmaceutical Collection (AID 1347407).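 Note: luminescence of HiBiT knocked into endogenous HLA-B as interferon-induced MHC class I level.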 The method, boiled down: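 HLA-B HiBiT myoblasts, dexamethasone-free growth medium + 4 ng/ml IFN-b; compounds pinned 1 h after seeding, […] from 46 uM; 24 h, 37 C, 5% CO2; lytic HiBiT detection, 10 min RT, luminescence.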

The target of experiment [6] is Protein phosphatase 1D (Homo sapiens) (UniProt O15297). Kind of experiment: RapidFire Mass Spectrometry qHTS Assay for Modulators of WT P53-Induced Phosphatase 1 (WIP1) (AID 1347424).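 Note: amount of dephosphorylated VEPPL-S-QETFS peptide product formed by WIP1.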 Note: potency is the fitted concentration of half-maximal effect. Put shortly: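 10 nM WIP1 preincubated with compounds 1 hr at room temperature in pH 7.5 Tris buffer with 30 mM MgCl2, 1 mM TCEP; 2 uM VEPPL-pS-QETFS phosphopeptide for 5 min, formic acid quench; dephosphorylated product quantified by RapidFire MS against labelled standard.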
Sequence of Protein phosphatase 1D (Homo sapiens) (O15297 whole entry, looked up): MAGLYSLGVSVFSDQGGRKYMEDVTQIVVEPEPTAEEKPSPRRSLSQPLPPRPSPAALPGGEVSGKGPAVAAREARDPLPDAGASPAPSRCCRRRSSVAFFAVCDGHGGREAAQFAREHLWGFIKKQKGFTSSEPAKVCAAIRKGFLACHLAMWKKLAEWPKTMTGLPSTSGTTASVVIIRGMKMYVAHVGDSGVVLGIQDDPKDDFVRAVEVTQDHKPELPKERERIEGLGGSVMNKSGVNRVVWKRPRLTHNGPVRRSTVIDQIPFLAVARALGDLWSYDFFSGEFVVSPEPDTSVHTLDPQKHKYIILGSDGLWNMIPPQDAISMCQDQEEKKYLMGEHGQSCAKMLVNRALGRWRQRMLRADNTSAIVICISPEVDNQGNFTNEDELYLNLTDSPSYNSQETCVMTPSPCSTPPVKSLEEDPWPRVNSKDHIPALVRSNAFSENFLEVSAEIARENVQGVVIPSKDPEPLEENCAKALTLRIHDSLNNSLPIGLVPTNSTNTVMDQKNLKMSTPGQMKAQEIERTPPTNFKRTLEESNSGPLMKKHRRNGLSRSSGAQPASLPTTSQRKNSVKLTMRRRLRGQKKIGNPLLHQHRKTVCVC

Experiment [7] shares this target. Kind of experiment: Rhodamine-PBP qHTS Assay for Modulators of WT P53-Induced Phosphatase 1 (WIP1) (AID 1347425). Put shortly: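 5 nM WIP1 + 10 uM Rh-PBP, 50 mM Tris pH 7.5, 30 mM MgCl2, 1 mM TCEP, 0.1 mM EGTA, BSA; cpds pinned, 1 hr RT; + 10 uM phosphopeptide; fluorescence 1-min reads x 11 min; delta = f1 - f0.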
The nature of experiment [8]: Primary qHTS for inhibitors of La Crosse Virus (LACV) - induced cell death in SH-SY5Y cells (AID 1508616).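 Note: top concentration of the series differs between compounds; higher means more rescue of cells from virus-induced death.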 The method, boiled down:
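SH-SY5Y cells (6000/well) plated 24 h, then given compounds by pin transfer and LACV at 0.01 MOI for 6 days at 37C. Viability measured by ATPLite luminescence, normalized to infected DMSO and uninfected DMSO.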

Records with an inconclusive call do not appear. Activity calls are given as the source filed them. Calls come from the whole dose curve; as a rule, active = well fitted curve in the direction sought with a large enough effect; inconclusive = small, poorly fitted or top-dose-only effect, or another doubt; inactive = no such curve, though single readings can be large; an effect the other way counts as inactive or inconclusive.

Sequence of Calcium and integrin-binding protein 1 (Homo sapiens) (Q99828 whole entry, looked up): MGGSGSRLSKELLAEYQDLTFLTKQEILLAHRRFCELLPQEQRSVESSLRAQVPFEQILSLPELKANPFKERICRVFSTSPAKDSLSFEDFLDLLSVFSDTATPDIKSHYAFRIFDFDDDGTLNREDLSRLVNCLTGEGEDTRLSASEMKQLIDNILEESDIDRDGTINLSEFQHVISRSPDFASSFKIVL

For the compound `CN(CCCOc1ccc(Cc2ccccc2)cc1)CCC(=O)O`, the Potency result in experiment [1] and in experiment [4] was “inactive” in each case. Further, the compound was classed as inactive in experiment [2] and in experiment [3].
For `CCCOC(=O)c1ccc(O)cc1`, the Potency entry in experiment [5], in experiment [6], in experiment [8] and in experiment [4] was “inactive” each time. In experiment [7], the compound was classed as inactive.
In the case of `Cc1ccc(C(=O)c2ccc(CC(=O)O)n2C)cc1`, the Potency result in experiment [5], in experiment [6] and in experiment [4] was “inactive” throughout. Also, the compound was classed as inactive in experiment [7].
For the compound `Nc1ccc(O)c(C(=O)O)c1`, the Potency result in experiment [5] and in experiment [8] was “inactive” throughout. Moreover, the Potency in experiment [6] was 17.8 µM (active).
With `N=C1N=C(N)c2cc3ccccc3cc21`, the Potency result in experiment [5], in experiment [6], in experiment [8] and in experiment [4] was “inactive” throughout. Also, the compound was classed as inactive in experiment [7].
For `C#CC1(O)CC[C@H]2[C@@H]3CCC4=CCCC[C@@H]4[C@H]3CC[C@@]21C` (stereo not given in full), the Potency entry in experiment [5], in experiment [6], in experiment [8] and in experiment [4] was “inactive” throughout. Also, in experiment [7], the call was inactive.
With `COc1cc(NC(C)CCCN)c2ncccc2c1` (stereo not given), the Potency result in experiment [5], in experiment [6], in experiment [8] and in experiment [4] was “inactive” each time.
With `Clc1ccccc1-c1nc(-c2ccncc2)no1`, the Potency result in experiment [5], in experiment [6], in experiment [8] and in experiment [4] was “inactive” each time. For the same compound, in experiment [7], the result was inactive.
In the case of `Nc1cc(-c2ccncc2)c[nH]c1=O`, the Potency entry in experiment [5] and in experiment [8] was “inactive” throughout. Moreover, the Potency in experiment [6] was 22.4 µM (active).
In the case of `Cc1c(N)c(=O)n(-c2ccccc2)n1C`, the Potency result in experiment [5] and in experiment [4] was “inactive” throughout. Besides, the compound was classed as inactive in experiment [7].
Consider `Oc1c(Br)cc(Br)c2cccnc12`, for which the Potency result in experiment [5] was “inactive”. Moreover, the call in experiment [7] was inactive.
Regarding `Cc1nc2ccccc2n1Cc1ccc(Cl)cc1`, the Potency entry in experiment [5], in experiment [8] and in experiment [4] was “inactive” throughout. In addition, the compound was classed as inactive in experiment [7].
Consider `Nc1c(CC(=O)O)cccc1C(=O)c1ccc(Br)cc1`, for which the Potency result in experiment [5], in experiment [8] and in experiment [4] was “inactive” throughout. Also, the call in experiment [7] was inactive.
Take `CN(C)CCn1nnnc1SCC1=C(C(=O)O)N2C(=O)[C@@H](NC(=O)Cc3csc(N)n3)[C@H]2SC1`: the Potency entry in experiment [5], in experiment [8] and in experiment [4] was “inactive” each time. For the same compound, the outcome in experiment [7] was inactive.

The values above are taken from PubChem BioAssay (NCATS).
